Source: the supplement of paper PMC9254222
The full ranking holds about 1,100 compounds; the median of “Wnt reporter firefly/Renilla luciferase ratio relative to plate median” is about 1.1, and the highest 2% start at about 1.6. This is one part of a sample in which the highest values are shown more often than they occur.

System: HEK293T (UBE3A T485A transfected, BAR Wnt reporter)
Assay: Wnt reporter firefly/Renilla luciferase ratio relative to plate median (fold (linear ratio)); higher = more Wnt/beta-catenin reporter activation
Settings: 24 h
Procedure, shortened: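 Wnt activity (firefly/Renilla ratio) and cell health (raw Renilla) were read with Dual-Glo luciferase and median-centred plate by plate. HEK293T cells, at 4500 cells/well in white 384-well plates with DMEM plus 10% FBS at 37°C and 5% CO2, carried a transfected BAR firefly luciferase Wnt reporter, TK-Renilla and an expression plasmid. The chemicals were applied by robot at 0.01–100 uM for 24 h, beginning four hours after transfection, and results were averaged across four biological replicates.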

SMILES	Wnt reporter firefly/Renilla luciferase ratio (concentration: 0.1 uM)	Wnt reporter firefly/Renilla luciferase ratio (concentration: 1 uM)	Wnt reporter firefly/Renilla luciferase ratio (concentration: 10 uM)	Wnt reporter firefly/Renilla luciferase ratio (concentration: 100 uM)	Wnt reporter firefly/Renilla luciferase ratio (concentration: 0.01 uM)
COc1nn(CSP(=S)(OC)OC)c(=O)s1 [Methidathion]	1.74	1.33	1.56	0.818	1.41
CNC(=O)CSP(=S)(OC)OC [Dimethoate]	0.993	1.02	1.02	1.1	0.95
O=C(O)C(F)(F)C(F)(F)C(F)(F)C(F)(F)C(F)(F)C(F)(F)C(F)(F)F	1.71	1.19	1.41	1.46	1.29
O=C(O)C(F)(F)C(F)(F)C(F)(F)C(F)(F)C(F)(F)C(F)(F)C(F)(F)C(F)(F)C(F)(F)C(F)(F)F [Perfluoroundecanoic acid]	1.11	0.936	0.954	0.68	–
COP(=S)(OC)SCN1C(=O)c2ccccc2C1=O [Phosmet]	1.07	0.925	1.47	1.65	–
O=[N+]([O-])C(Br)(CO)CO [Bronopol]	1.17	1.15	1.07	–	–
CCC(=NOC/C=C/Cl)C1=C(O)CC(C2CCOCC2)CC1=O (stereo not drawn) [Tepraloxydim]	0.79	1.12	1.08	1.18	0.655
COC(=O)C(C)Oc1ccc(Oc2ccc(Cl)cc2Cl)cc1 (stereo unspecified) [Diclofop-methyl]	1.28	1.98	1.27	1.29	1.1
CCOc1cc(Oc2ccc(C(F)(F)F)cc2Cl)ccc1[N+](=O)[O-] [Oxyfluorfen]	1.05	0.917	1.07	0.292	1.01
ClC1=C(Cl)C(Cl)(Cl)C(Cl)=C1Cl [Hexachlorocyclopentadiene]	1.24	0.958	1.02	0.638	–
C=CC(=O)NCNC(=O)C=C [N,N'-Methylenebisacrylamide]	0.951	0.999	1.03	1.21	–
CCNc1nc(Cl)nc(NC(C)C)n1 [Atrazine]	1.38	1.15	1.29	1.18	1.45
CCCCCCCCCCCCCN1CC(C)OC(C)C1 (stereo unspecified) [Tridemorph]	1.09	1.23	1.04	1.05	–
Nc1ccc2ccccc2c1 [2-Naphthylamine]	0.991	0.869	0.998	0.629	–
O=C(O)c1nc(Cl)ccc1Cl [Clopyralid]	1.81	1.02	0.988	1.12	1.17
OC(c1ccc(Cl)cc1)(c1ccc(Cl)cc1)C(Cl)(Cl)Cl [Dicofol]	1.37	1.17	1.3	1.06	1.23
CO/C=C(/C(=O)OC)c1ccccc1Oc1cc(Oc2ccccc2C#N)ncn1 [Azoxystrobin]	1.25	1.04	0.786	0.984	1.4
CC(C)N(C(=O)COc1nnc(C(F)(F)F)s1)c1ccc(F)cc1 [Flufenacet]	0.746	0.898	0.605	0.254	0.973
O=C(O)C(F)(F)C(F)(F)C(F)(F)C(F)(F)C(F)(F)C(F)(F)C(F)(F)C(F)(F)F	1.29	0.95	1.12	0.369	–
CN(C)c1ccc(Cc2ccc(N(C)C)cc2)cc1 [4,4'-Methylenebis(N,N-dimethylaniline)]	1.02	1.07	1.14	0.474	–
N#Cc1cccnc1 [3-Pyridinecarbonitrile]	0.974	1.13	1.25	1.35	–
Nc1ccc(-c2ccc(N)cc2)cc1 [Benzidine]	1.22	1.11	1.23	0.579	–

SMILES	Wnt reporter firefly/Renilla luciferase ratio (concentration: 0.1 uM)	Wnt reporter firefly/Renilla luciferase ratio (concentration: 1 uM)	Wnt reporter firefly/Renilla luciferase ratio (concentration: 10 uM)	Wnt reporter firefly/Renilla luciferase ratio (concentration: 100 uM)	Wnt reporter firefly/Renilla luciferase ratio (concentration: 0.01 uM)
C[C@]12CCC(=O)C=C1CC[C@@H]1[C@@H]2CC[C@]2(C)C(=O)CC[C@@H]12 [4-Androstene-3,17-dione]	1.04	1.01	1.12	0.219	–
c1ccc(NNc2ccccc2)cc1 [1,2-Diphenylhydrazine]	1.25	1.04	1.19	1.27	–
CNC(=O)/C=C(\C)OP(=O)(OC)OC [Monocrotophos]	1.1	1.22	1.06	1.12	0.971
CS(=O)(=O)c1ccc(C(=O)C2C(=O)CCCC2=O)c([N+](=O)[O-])c1 [Mesotrione]	1.82	0.968	1.14	1.16	1.7
[Cl-].[Cl-].[Hg+2] [Mercuric chloride]	1.21	1.07	1.69	–	–
CN(C)c1ccccc1 [N,N-Dimethylaniline]	1.11	1.11	0.912	1.02	–
CCCCN(CCCC)N=O [N-Nitrosodibutylamine]	0.968	0.902	1.04	1.27	–
COP(=S)(OC)Oc1ccc([N+](=O)[O-])cc1 [Methyl parathion]	1.05	1.21	1.02	0.89	1.23
N#CC(Br)Br [Dibromoacetonitrile]	1.15	1.01	1.17	1.19	–
CC(C)C1(C)N=C(c2ncccc2C(=O)O)NC1=O (stereo unspecified) [Imazapyr]	1.29	1.04	1.09	1.24	1.14
CO/N=C(/C1=NOCCO1)c1ccccc1Oc1ncnc(Oc2ccccc2Cl)c1F [Fluoxastrobin]	1.27	0.946	0.315	1.23	1.16
COS(C)(=O)=O [Methyl methanesulfonate]	0.999	0.797	1.14	1.24	–
C1=Cc2cccc3cccc1c23 [Acenaphthylene]	1.29	1.26	1.41	0.898	–
CNC(=O)N(C)c1nnc(C(C)(C)C)s1 [Tebuthiuron]	1.39	1.32	1.67	1.5	1.35
CCNC(=O)NC(=O)/C(C#N)=N/OC [Cymoxanil]	1.34	1.15	1.29	1.1	1.42
Cn1sc(Cl)cc1=O [5-Chloro-2-methyl-3(2H)-isothiazolone]	1.28	1.07	1.07	0.458	–
C[C@]12C=CC3=C4CCC(=O)C=C4CC[C@H]3[C@@H]1CC[C@@H]2O [17beta-Trenbolone]	1.08	1.18	0.938	0.146	–
CCOP(=O)(OCC)Oc1nc(Cl)c(Cl)cc1Cl [Chlorpyrifos oxon]	0.876	1.02	0.861	0.591	0.967
CC1(C)C(C=C(Cl)Cl)C1C(=O)OC(C#N)c1cccc(Oc2ccccc2)c1 (stereo unspecified) [Cypermethrin]	1.14	1.06	0.991	0.601	1.02
O=C(O)c1c(Cl)ccc2cc(Cl)cnc12 [Quinclorac]	1.3	1.14	1.14	1.58	1.38
COC(=O)c1c(C(F)F)nc(C(F)(F)F)c(C2=NCCS2)c1CC(C)C [Thiazopyr]	0.899	0.947	0.872	0.82	0.815
Cc1ccc(N)cc1 [4-Methylaniline]	1.14	1.18	1.34	1.79	–

SMILES	Wnt reporter firefly/Renilla luciferase ratio (concentration: 0.1 uM)	Wnt reporter firefly/Renilla luciferase ratio (concentration: 1 uM)	Wnt reporter firefly/Renilla luciferase ratio (concentration: 10 uM)	Wnt reporter firefly/Renilla luciferase ratio (concentration: 100 uM)	Wnt reporter firefly/Renilla luciferase ratio (concentration: 0.01 uM)
c1cc2ccc3cccc4ccc(c1)c2c34 [Pyrene]	1.09	0.96	1.05	0.354	–
CCCCCCCCCC(CC)c1ccc(S(=O)(=O)O)cc1.OCCN(CCO)CCO (stereo unspecified) [Dodecylbenzene sulfonate triethanolamine(1:1)]	1.13	1.29	1.13	1.01	–
CN(C)C(=O)Nc1cccc(C(F)(F)F)c1 [Fluometuron]	1.43	1.1	0.996	1.04	1.3
CCOC(=O)C(C)OC(=O)c1cc(Oc2ccc(C(F)(F)F)cc2Cl)ccc1[N+](=O)[O-] (stereo not drawn) [Lactofen]	1.3	1.14	1.16	0.261	1.04
Cc1c(COC(=O)[C@H]2[C@@H](/C=C(\Cl)C(F)(F)F)C2(C)C)cccc1-c1ccccc1 [Bifenthrin]	1.35	1.11	0.982	0.325	0.843
CN(C)C(=O)Cl [Dimethylcarbamoyl chloride]	0.982	1.32	1.35	1.31	–
c1ccc(-c2ccccc2)cc1 [Biphenyl]	1.39	1.01	1.25	1.46	–
COc1ccc(C(c2ccc(OC)cc2)C(Cl)(Cl)Cl)cc1 [Methoxychlor]	1.13	1.12	1.25	1.04	0.858
c1ccc(OP(Oc2ccccc2)Oc2ccccc2)cc1 [Triphenyl phosphite]	0.971	1.06	1	1.26	–
O=P(OC(CCl)CCl)(OC(CCl)CCl)OC(CCl)CCl	1.19	0.764	1.31	0.44	–
CCOP(=S)(OCC)Oc1nc(Cl)c(Cl)cc1Cl [Chlorpyrifos]	1.11	1.01	0.926	1.12	–
Cc1cc(C)cc(C)c1 [1,3,5-Trimethylbenzene]	1.01	1.15	1.05	1.12	–
CCCCOC(=O)[C@@H](C)Oc1ccc(Oc2ccc(C#N)cc2F)cc1 [Cyhalofop-butyl]	0.959	1.06	0.848	0.697	1.1
O=C(O)C(F)(F)C(F)(F)C(F)(F)C(F)(F)C(F)(F)C(F)(F)C(F)(F)C(F)(F)C(F)(F)F	0.93	1.14	1.04	1.19	–
CCOC1Oc2ccc(OS(C)(=O)=O)cc2C1(C)C (stereo not drawn) [Ethofumesate]	0.973	1.03	1.14	1.86	1.05
CC(Cl)(Cl)C(=O)O [Dalapon]	1.05	1.18	1.08	1.25	–
Nc1ccc(Cl)cc1N [4-Chloro-1,2-diaminobenzene]	1.1	1.03	0.852	–	–
CN(C)C(=S)[S-].CN(C)C(=S)[S-].[Zn+2] [Ziram]	1	0.732	0.577	–	–
O=S(=O)([O-])C(F)(F)C(F)(F)C(F)(F)C(F)(F)F.[K+]	1.15	1.04	1.23	1.73	–
Nc1c(Cl)cc([N+](=O)[O-])cc1Cl [Dicloran]	1.64	0.962	1.29	0.345	1.85
